# According to PMC7862700, “An all-to-all approach to the identification of sequence-specific readers for epigenetic DNA modifications on cytosine”:
# Columns and labels:
# Assay in all cases: DAPPL (digital affinity profiling via proximity ligation, sequencing); 10 mM Tris-HCl pH 7.5, 50 mM NaCl, 1 mM DTT, 4% glycerol, room temperature, 30 min; GST-TFs on glutathione beads, 16-mer random dsDNA library, 0.1% formaldehyde crosslink after washing; high values mean tight binding
# [1] = biological target: T1, FEV (Homo sapiens, UniProt Q99581 1-238); details: protein: recombinant; tags: N-terminal GST; dsDNA, one strand shown
# T1 sequence: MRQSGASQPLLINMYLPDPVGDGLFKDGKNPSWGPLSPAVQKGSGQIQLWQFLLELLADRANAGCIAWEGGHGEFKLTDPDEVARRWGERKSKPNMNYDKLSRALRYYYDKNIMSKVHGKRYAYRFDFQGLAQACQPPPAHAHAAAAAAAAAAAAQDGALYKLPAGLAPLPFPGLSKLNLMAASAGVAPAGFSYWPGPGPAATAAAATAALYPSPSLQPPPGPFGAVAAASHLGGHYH
# Summary of the method: (§1)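 Binding signal is each hexamer's read frequency for a factor divided by its frequency in the tag-only sample. The factors were GST-fused human transcription factors from yeast, captured on glutathione beads, DNA-barcoded and pooled with that sample. Pools were incubated with 200 nmole of a random double-stranded 16-mer DNA library in Tris/NaCl/DTT/glycerol buffer at room temperature for 30 min, then washed, crosslinked with 0.1% formaldehyde, proximity-ligated with BsaI/T4 ligase (1 h, 37 °C), PCR-amplified and sequenced on an Illumina NextSeq500.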
# [2] = biological target: ETV5 (Homo sapiens, UniProt P41161 1-510); details: protein: recombinant; tags: N-terminal GST; dsDNA, one strand shown
# Summary of the method: as §1
# [3] = biological target: HSF1 (Homo sapiens, UniProt Q00613 1-529); details: protein: recombinant; tags: N-terminal GST; chain copies: 3; dsDNA, one strand shown
# Summary of the method: as §1
# [4] = biological target: T2, SPIC (Homo sapiens, UniProt Q8N5J4 1-248); details: protein: recombinant; tags: N-terminal GST; dsDNA, one strand shown
# T2 sequence: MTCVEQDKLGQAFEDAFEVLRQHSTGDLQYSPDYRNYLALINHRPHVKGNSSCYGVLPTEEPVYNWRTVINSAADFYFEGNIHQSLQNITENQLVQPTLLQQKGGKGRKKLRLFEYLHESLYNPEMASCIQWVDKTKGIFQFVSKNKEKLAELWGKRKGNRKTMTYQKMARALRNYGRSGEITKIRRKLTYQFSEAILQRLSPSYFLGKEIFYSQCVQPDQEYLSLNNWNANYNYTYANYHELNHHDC
# Summary of the method: as §1
# [5] = biological target: ELF4 (Homo sapiens, UniProt Q99607 1-663); details: protein: recombinant; tags: N-terminal GST; dsDNA, one strand shown
# Summary of the method: as §1
# [6] = biological target: T3, ELK4 (Homo sapiens, UniProt P28324-2 1-405); details: protein: recombinant; tags: N-terminal GST; dsDNA, one strand shown
# T3 sequence: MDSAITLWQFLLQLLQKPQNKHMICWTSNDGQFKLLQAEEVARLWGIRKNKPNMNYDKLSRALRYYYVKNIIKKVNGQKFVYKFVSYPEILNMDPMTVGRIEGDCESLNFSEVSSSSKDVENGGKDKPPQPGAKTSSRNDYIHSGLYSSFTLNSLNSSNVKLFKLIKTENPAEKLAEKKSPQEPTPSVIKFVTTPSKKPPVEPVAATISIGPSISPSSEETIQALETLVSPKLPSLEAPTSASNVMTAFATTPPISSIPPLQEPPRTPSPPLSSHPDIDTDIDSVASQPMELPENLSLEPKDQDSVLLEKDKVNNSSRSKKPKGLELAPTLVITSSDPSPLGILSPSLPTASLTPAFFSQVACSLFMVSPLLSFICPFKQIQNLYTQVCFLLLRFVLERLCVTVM
# Summary of the method: as §1
# [7] = biological target: T4, ETV2 (Homo sapiens, UniProt O00321 1-342); details: protein: recombinant; tags: N-terminal GST; dsDNA, one strand shown
# T4 sequence: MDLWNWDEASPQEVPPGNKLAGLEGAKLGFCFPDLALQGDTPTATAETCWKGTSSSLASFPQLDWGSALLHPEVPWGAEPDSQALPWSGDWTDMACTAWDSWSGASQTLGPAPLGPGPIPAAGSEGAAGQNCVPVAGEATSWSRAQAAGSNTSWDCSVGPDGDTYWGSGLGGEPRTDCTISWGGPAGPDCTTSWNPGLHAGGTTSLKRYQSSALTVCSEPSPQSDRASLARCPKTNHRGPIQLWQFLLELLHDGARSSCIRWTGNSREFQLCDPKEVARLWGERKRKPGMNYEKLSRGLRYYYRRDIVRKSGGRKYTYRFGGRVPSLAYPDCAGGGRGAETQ
# Summary of the method: as §1
# [8] = biological target: T5, ELF3 (Homo sapiens, UniProt P78545 1-371); details: protein: recombinant; tags: N-terminal GST; dsDNA, one strand shown
# T5 sequence: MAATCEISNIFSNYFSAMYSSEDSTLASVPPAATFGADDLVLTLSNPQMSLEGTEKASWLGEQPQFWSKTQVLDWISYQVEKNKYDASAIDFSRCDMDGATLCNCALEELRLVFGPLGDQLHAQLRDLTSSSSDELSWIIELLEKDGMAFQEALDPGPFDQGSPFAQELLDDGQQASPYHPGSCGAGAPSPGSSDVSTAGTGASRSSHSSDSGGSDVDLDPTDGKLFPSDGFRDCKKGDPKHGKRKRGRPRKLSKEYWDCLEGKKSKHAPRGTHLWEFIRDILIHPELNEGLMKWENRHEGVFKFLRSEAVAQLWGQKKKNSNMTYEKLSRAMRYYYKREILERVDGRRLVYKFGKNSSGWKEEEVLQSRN
# Summary of the method: as §1
# [9] = biological target: CRX (Homo sapiens, UniProt O43186 1-299); details: protein: recombinant; tags: N-terminal GST; dsDNA, one strand shown
# Summary of the method: as §1
# [10] = biological target: ETV1 (Homo sapiens, UniProt P50549 1-477); details: protein: recombinant; tags: N-terminal GST; dsDNA, one strand shown
# Summary of the method: as §1
# [11] = biological target: T6, ERF (Homo sapiens, UniProt P50548 1-548); details: protein: recombinant; tags: N-terminal GST; dsDNA, one strand shown
# T6 sequence: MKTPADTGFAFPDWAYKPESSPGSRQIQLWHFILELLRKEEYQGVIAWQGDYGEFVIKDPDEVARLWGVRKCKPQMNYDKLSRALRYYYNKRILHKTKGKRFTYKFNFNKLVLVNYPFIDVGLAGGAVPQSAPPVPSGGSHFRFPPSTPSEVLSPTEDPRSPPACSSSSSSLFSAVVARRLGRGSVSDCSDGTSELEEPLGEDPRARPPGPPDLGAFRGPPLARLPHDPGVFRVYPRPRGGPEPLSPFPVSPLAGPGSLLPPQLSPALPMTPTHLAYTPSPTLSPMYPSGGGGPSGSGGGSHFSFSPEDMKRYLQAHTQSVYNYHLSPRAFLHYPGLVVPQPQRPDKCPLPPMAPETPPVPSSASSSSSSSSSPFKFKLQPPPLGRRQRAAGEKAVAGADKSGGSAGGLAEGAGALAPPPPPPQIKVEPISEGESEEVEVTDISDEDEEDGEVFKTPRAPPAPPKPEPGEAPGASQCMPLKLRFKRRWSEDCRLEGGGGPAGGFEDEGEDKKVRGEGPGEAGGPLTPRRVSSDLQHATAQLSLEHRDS
# Summary of the method: as §1
# [12] = biological target: T7, ETV3L (Homo sapiens, UniProt Q6ZN32 1-361); details: protein: recombinant; tags: N-terminal GST; dsDNA, one strand shown
# T7 sequence: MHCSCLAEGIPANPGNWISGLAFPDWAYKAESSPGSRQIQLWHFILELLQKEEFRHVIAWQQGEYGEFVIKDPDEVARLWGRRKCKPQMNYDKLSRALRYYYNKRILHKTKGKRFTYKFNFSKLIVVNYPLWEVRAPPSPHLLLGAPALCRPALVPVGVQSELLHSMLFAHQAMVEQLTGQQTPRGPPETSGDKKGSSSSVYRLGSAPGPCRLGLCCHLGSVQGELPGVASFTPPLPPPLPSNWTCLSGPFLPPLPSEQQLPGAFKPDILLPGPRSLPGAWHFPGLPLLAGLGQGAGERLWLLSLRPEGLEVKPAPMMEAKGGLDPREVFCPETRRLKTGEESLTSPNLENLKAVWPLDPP
# Summary of the method: as §1
# [13] = biological target: T8, ETS2 (Homo sapiens, UniProt P15036 1-469); details: protein: recombinant; tags: N-terminal GST; dsDNA, one strand shown
# T8 sequence: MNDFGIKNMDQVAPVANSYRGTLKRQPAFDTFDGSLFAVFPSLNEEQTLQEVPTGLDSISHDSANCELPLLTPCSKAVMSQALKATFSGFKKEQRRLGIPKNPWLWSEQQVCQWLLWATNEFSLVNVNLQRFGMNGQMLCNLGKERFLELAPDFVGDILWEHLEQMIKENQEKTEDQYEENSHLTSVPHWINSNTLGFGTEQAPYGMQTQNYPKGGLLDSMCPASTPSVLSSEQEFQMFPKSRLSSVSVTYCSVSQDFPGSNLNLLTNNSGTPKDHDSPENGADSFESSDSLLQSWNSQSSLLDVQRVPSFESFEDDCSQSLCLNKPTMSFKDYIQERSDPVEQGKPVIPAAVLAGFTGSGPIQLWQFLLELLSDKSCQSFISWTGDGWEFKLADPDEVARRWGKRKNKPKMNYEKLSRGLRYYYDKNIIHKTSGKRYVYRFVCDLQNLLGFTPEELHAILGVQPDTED
# Summary of the method: as §1
# [14] = biological target: T9, SPDEF (Homo sapiens, UniProt O95238 1-335); details: protein: recombinant; tags: N-terminal GST; dsDNA, one strand shown
# T9 sequence: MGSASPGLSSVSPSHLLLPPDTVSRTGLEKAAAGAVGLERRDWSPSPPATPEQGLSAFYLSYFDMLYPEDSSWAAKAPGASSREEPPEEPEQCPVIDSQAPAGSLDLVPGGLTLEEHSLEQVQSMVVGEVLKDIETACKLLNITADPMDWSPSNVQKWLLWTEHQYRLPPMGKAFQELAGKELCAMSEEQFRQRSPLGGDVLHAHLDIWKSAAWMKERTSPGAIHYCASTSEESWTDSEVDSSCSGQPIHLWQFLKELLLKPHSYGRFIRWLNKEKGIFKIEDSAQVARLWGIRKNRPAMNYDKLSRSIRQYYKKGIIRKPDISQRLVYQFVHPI
# Summary of the method: as §1
# [15] = biological target: T10, ETV7 (Homo sapiens, UniProt Q9Y603 1-341); details: protein: recombinant; tags: N-terminal GST; dsDNA, one strand shown
# T10 sequence: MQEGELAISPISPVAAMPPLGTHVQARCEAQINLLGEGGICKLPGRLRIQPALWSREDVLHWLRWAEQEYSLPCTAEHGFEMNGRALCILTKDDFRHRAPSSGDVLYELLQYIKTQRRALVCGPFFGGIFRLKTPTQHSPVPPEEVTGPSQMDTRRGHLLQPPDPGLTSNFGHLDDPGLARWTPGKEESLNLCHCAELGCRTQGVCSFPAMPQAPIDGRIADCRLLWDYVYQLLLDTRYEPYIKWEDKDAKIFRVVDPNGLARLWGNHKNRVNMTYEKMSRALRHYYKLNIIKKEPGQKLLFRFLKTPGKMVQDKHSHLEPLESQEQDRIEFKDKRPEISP
# Summary of the method: as §1
# [16] = biological target: T11, ELF5 (Homo sapiens, UniProt Q9UKW6-2 1-255); details: protein: recombinant; tags: N-terminal GST; dsDNA, one strand shown
# T11 sequence: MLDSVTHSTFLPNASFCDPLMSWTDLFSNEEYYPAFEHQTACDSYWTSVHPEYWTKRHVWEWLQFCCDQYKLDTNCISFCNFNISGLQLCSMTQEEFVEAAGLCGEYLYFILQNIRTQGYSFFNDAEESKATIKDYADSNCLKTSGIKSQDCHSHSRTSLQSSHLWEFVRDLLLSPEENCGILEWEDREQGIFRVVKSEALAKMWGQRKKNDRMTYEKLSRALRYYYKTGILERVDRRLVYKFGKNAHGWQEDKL
# Summary of the method: as §1
# [17] = biological target: T12, ETV3 (Homo sapiens, UniProt P41162-2 1-143); details: protein: recombinant; tags: N-terminal GST; dsDNA, one strand shown
# T12 sequence: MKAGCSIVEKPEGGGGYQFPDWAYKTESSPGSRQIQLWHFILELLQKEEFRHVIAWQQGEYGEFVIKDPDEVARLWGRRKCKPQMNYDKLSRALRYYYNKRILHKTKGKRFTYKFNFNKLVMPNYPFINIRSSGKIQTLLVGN
# Summary of the method: as §1
# [18] = biological target: ETV6 (Homo sapiens, UniProt P41212 1-452); details: protein: recombinant; tags: N-terminal GST; dsDNA, one strand shown
# Summary of the method: as §1
# ETV1, sequence (P50549 whole entry): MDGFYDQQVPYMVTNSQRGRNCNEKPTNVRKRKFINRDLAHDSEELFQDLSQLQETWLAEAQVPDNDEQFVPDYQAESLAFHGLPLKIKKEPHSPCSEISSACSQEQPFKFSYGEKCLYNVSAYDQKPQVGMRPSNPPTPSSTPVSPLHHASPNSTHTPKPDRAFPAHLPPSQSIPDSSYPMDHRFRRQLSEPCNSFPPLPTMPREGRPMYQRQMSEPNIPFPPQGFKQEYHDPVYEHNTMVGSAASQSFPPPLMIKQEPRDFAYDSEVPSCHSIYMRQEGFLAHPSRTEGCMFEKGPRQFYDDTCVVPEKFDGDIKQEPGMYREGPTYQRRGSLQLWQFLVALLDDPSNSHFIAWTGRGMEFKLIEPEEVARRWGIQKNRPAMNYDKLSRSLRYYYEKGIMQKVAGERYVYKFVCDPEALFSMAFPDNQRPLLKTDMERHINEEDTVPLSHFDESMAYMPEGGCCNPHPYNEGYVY
# ELF4, sequence (Q99607 whole entry): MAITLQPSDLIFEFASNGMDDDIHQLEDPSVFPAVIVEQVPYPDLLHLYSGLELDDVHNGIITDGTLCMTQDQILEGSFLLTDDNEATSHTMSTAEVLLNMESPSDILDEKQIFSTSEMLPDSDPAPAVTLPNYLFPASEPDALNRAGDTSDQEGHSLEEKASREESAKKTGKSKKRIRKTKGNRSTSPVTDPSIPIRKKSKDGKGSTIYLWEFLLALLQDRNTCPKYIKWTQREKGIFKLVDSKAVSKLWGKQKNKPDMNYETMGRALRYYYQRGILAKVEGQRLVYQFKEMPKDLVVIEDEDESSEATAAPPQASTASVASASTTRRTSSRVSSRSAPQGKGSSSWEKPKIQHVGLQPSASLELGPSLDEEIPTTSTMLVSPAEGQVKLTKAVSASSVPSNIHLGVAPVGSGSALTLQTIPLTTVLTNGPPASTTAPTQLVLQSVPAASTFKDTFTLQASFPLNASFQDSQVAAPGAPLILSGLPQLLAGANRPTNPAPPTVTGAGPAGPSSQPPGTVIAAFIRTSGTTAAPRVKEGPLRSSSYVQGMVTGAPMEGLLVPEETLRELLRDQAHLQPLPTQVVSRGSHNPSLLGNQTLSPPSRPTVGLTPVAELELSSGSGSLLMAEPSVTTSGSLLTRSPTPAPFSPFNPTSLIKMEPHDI
# CRX, sequence (O43186 whole entry): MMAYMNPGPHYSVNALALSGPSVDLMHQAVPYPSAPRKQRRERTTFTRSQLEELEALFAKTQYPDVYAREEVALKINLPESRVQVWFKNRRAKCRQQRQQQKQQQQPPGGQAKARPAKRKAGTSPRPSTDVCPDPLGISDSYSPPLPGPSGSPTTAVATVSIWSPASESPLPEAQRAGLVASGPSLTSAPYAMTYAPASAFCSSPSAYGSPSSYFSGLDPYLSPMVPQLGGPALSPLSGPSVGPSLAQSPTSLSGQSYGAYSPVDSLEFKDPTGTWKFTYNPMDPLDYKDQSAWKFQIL
# HSF1, sequence (Q00613 whole entry): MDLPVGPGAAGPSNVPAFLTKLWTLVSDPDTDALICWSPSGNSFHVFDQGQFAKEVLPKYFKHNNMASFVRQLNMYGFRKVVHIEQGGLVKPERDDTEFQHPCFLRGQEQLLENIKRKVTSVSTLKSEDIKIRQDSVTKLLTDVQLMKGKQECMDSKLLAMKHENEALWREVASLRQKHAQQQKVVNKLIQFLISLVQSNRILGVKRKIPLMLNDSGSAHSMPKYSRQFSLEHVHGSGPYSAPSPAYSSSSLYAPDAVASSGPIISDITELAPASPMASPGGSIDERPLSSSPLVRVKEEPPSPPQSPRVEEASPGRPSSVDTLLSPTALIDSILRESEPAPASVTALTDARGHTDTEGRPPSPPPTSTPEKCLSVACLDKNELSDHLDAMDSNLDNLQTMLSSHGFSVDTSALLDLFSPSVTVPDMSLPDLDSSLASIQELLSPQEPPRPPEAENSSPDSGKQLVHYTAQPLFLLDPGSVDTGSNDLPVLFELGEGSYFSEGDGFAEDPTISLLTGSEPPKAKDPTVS
# ETV6, sequence (P41212 whole entry): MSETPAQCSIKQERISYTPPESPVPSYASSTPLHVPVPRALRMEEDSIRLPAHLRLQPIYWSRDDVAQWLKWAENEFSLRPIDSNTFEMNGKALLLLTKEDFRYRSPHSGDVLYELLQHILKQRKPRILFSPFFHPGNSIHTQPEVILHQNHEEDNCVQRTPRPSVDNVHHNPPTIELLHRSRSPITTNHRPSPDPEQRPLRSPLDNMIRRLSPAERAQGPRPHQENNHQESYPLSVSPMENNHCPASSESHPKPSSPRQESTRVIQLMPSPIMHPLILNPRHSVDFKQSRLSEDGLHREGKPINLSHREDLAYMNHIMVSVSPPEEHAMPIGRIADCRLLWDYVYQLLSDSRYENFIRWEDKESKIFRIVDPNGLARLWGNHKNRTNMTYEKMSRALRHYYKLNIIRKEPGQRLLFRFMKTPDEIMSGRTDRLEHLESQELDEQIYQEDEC
# ETV5, sequence (P41161 whole entry): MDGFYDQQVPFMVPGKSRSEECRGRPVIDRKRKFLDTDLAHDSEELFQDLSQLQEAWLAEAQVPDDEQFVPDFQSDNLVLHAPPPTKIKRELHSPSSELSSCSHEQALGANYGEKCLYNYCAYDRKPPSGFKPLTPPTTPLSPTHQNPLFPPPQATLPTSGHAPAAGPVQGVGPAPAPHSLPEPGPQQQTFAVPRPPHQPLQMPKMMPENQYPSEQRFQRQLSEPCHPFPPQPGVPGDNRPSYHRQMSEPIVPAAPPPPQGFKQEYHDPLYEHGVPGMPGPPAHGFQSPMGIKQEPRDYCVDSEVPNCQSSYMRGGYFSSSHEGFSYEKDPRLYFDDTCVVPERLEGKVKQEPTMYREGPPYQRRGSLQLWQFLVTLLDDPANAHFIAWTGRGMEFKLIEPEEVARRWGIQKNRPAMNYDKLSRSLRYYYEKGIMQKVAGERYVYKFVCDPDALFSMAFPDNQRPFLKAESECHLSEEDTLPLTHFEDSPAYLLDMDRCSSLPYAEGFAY
sequence,measurement,setting,value
TCCCCC,binding signal,[1],"1.44 fold enrichment (6-mer frequency, TF over GST control)"
same,binding signal,[2],"1.48 fold enrichment (6-mer frequency, TF over GST control)"
same,binding signal,[3],"1.41 fold enrichment (6-mer frequency, TF over GST control)"
same,binding signal,[4],"1.44 fold enrichment (6-mer frequency, TF over GST control)"
same,binding signal,[5],"1.53 fold enrichment (6-mer frequency, TF over GST control)"
same,binding signal,[6],"1.57 fold enrichment (6-mer frequency, TF over GST control)"
same,binding signal,[7],"1.53 fold enrichment (6-mer frequency, TF over GST control)"
same,binding signal,[8],"1.42 fold enrichment (6-mer frequency, TF over GST control)"
same,binding signal,[9],"1.45 fold enrichment (6-mer frequency, TF over GST control)"
same,binding signal,[10],"1.46 fold enrichment (6-mer frequency, TF over GST control)"
same,binding signal,[11],"1.45 fold enrichment (6-mer frequency, TF over GST control)"
same,binding signal,[12],"1.43 fold enrichment (6-mer frequency, TF over GST control)"
same,binding signal,[13],"1.42 fold enrichment (6-mer frequency, TF over GST control)"
same,binding signal,[14],"1.35 fold enrichment (6-mer frequency, TF over GST control)"
same,binding signal,[15],"1.52 fold enrichment (6-mer frequency, TF over GST control)"
same,binding signal,[16],"1.7 fold enrichment (6-mer frequency, TF over GST control)"
same,binding signal,[17],"1.51 fold enrichment (6-mer frequency, TF over GST control)"
same,binding signal,[18],"1.56 fold enrichment (6-mer frequency, TF over GST control)"
